In PubChem BioAssay (NCATS):
Records with an inconclusive call do not appear. The source made the active and inactive calls. The call rests on the fitted dose curve; in most records, active means well fitted curve in the direction sought with a large enough effect; inconclusive means small, poorly fitted or top-dose-only effect, or another doubt; inactive means no such curve, though single readings can be large; an effect the other way counts as inactive or inconclusive.

Legend:
[1] = target: Luciferin 4-monooxygenase (Photinus pyralis) (UniProt P08659); assay: Primary firefly luciferase (FLuc) qHTS assay for identification of artifact compounds. (AID 1845220); further: nearly all actives have a fitted effect of over 60% in size
How it was run: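 In this counter-screen for luciferase artifacts, test compounds met substrate (10 uM each luciferin and ATP) before 10 nM enzyme started the reaction. Light output was measured 5 min later.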

[2] = Primary fluorescence-based thiol-reactive (MSTI) qHTS assay for identification of artifact compounds. (AID 1845221);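 further: series mostly up to about 54 µM; thiol-reactive compounds lower the probe fluorescence signal; nearly all actives have a fitted effect of over 65% in size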
How it was run: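 MSTI probe at 4 uM final in 2% DMSO/PBS pH 7.4; compounds, 1 h at room temperature in dark. Fluorescence Ex/Em 525/598 nm, normalised to Acetyl-MSTI and MSTI, fitted to 4-parameter Hill.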

[3] = Primary redox qHTS assay for identification of artifact compounds. (AID 1845223)
How it was run: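 Amplex Red (25 uM) and HRP (250 mU/mL) in HBSS, with compounds for 15 min, then 250 uM DTT for 30 min, room temperature, dark. Fluorescence 525/598 nm read; normalized to DMSO and 10 uM DA3003; Hill fit.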

Measured: Potency

C/C=C/C[C@@H](C)[C@@H](O)[C@H]1C(=O)N[C@@H](CC)C(=O)N(C)CC(=O)N(C)[C@@H](CC(C)C)C(=O)N[C@@H](C(C)C)C(=O)N(C)[C@@H](CC(C)C)C(=O)N[C@@H](C)C(=O)N[C@H](C)C(=O)N(C)[C@@H](CC(C)C)C(=O)N(C)[C@@H](CC(C)C)C(=O)N(C)[C@H](C(C)C)C(=O)N1C
inactive: [1] | [2] | [3]
